The values below come from PubChem BioAssay.

Structures are written as SMILES. A number with no mark means an inactive call.
Further: test concentration not given here.

The nature of one experiment: fission yeast growth modulation, primary screen, strain 972, OD600, 24 h, no modulator (AID 1090).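 Further: basal condition with compound alone and no growth modifier present.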 Conditions: S. pombe 972 growth, higher = more signal, called active from +8 up or from −8 down.
`CC(C)=CCCC(C)=CCON=C1C[C@@H](O)[C@@H](O)[C@@H]2[C@@H]3C(=O)N(c4ccc(F)cc4F)C(=O)[C@@H]3CC[C@H]12`: the z-score was -0.964.

Consider `COc1cc(O)c(C(=O)C=Cc2ccc3c(c2)OCO3)c(OC)c1`, for which the z-score was 0.561.

Turning to `COc1ccc(O[C@H]2C=C[C@@H](c3ccccc3)O[C@@H]2CON=C2[C@H]3CCn4c(=O)n(-c5ccccc5)c(=O)n4[C@H]3[C@H](O)[C@@H]3O[C@H]23)cc1`, the z-score is 0.444.

As for `COc1ccc(COC(=O)NN=C2C[C@@H](O)[C@@H](O)[C@@H]3[C@@H]4C(=O)N(Cc5ccccc5)C(=O)[C@@H]4CC[C@H]23)cc1`, the z-score was -0.619.

As for `CO[C@H]1COC(=O)[C@@H](C)COC(=O)[C@@H](OCc2ccccc2)C=C[C@@H]1C`, the z-score was -0.204.

For the molecule `COc1ccc(O[C@H]2C=C[C@@H](c3ccccc3)O[C@@H]2CON=C(C)CCN2CCc3nc(-c4ccccc4)c(-c4ccccc4)cc3C2)cc1`, the z-score was -0.513.

With `CCN1C(=O)[C@H]2[C@H]3[C@H](O)[C@H](O)CC(=O)[C@H]3CC[C@H]2C1=O`, the z-score was -0.38.

As for `CCCNC(=O)OC[C@H]1O[C@H](CCON=C(C)C)C=C[C@@H]1Oc1ccc(OC)cc1`, the z-score is -5.54.

On to `CCOC(=O)NN=C1C[C@@H](O)[C@@H](O)[C@@H]2[C@@H]3C(=O)N(c4ccc(F)cc4F)C(=O)[C@@H]3CC[C@@H]12`, for which the z-score is 0.733.

Take `C[n+]1ccc(-c2ccc(CO)cc2)cc1`: the z-score is -0.902.

A short description of the next experiment: S. cerevisiae growth modulation with rapamycin, primary screen, strain BY4716, OD600, 96 h (AID 1091). Particulars: higher = more signal, called active from +8 up or from −8 down.
As to `CO[C@H]1COC(=O)CC=C[C@H](C)[C@@H](OC)COC(=O)[C@@H](C)NC(=O)CC=C[C@@H]1C`, the z-score was -1.67.

For `CCOC(=O)[C@H](Cc1ccccc1)NC(=O)OC1CC(CCC2CC(CC)=NO2)OC2(CCCC(COC(=O)NCCC(C)C)O2)C1` (stereo partly specified), the z-score was 0.344.

Turning to `CC(C)CON=C1C[C@@H](O)[C@@H](O)[C@@H]2[C@@H]3C(=O)N(c4ccc(F)cc4F)C(=O)[C@@H]3CC[C@H]12`, the z-score was -0.337.

With `CC(C)(C)N1C(=O)[C@H]2[C@H]3[C@H](O)[C@H](O)CC(=NO[C@@H]4O[C@H](CO)[C@@H](O)[C@H](O)[C@H]4O)[C@H]3CC[C@H]2C1=O`, the z-score is -0.235.

Consider `COC(=O)C=CCCc1coc(C=CCNC(=O)OC)n1`, for which the z-score is 0.196.

On to `Cc1ccc(S(=O)(=O)OC[C@H]2CN3[C@H](c4ccc(Br)cc4)[C@@H](C)CC[C@H]3C(=O)O2)cc1`, for which the z-score is -3.38.

On to `CO[C@@H]1COC(=O)[C@@H](C)NC(=O)CC=C[C@@H](C)[C@H](NS(=O)(=O)c2ccc(C)cc2)COC(=O)[C@H](C)NC(=O)CC=C[C@H]1C`, for which the z-score is -0.331.

Turning to `COC(=O)[C@H](C)NC(=O)CCC1CC(OC(=O)NCc2ccc3c(c2)OCO3)CC2(CCCC(COC(=O)NCC3CCCCC3)O2)O1` (stereo partly specified), the z-score was 1.45.

Consider `C#CCCCON=C1C[C@@H](O)[C@@H](O)[C@@H]2[C@@H]3C(=O)N(C(C)(C)C)C(=O)[C@@H]3CC[C@H]12`, for which the z-score is -0.0894.

Regarding `CCOC(=O)NN=C1C[C@@H](O)[C@@H](O)[C@@H]2[C@@H]3C(=O)N(C(C)(C)C)C(=O)[C@@H]3CC[C@H]12`, the z-score was -0.397.

In the case of `C[C@H]1COC(=O)[C@@H]2CCCN2C(=O)[C@@H](C)COC(=O)[C@H](Cc2ccccc2)NC1=O`, the z-score is -1.2.

Regarding `CCOC(=O)NN=C1C[C@@H](O)[C@@H](O)[C@@H]2[C@@H]3C(=O)N(c4cccc(Oc5ccccc5)c4)C(=O)[C@@H]3CC[C@H]12`, the z-score is -0.873.

For the molecule `CCOC(=O)C1=NO[C@@]2(C=C(Br)C3(OCCCO3)[C@H]3O[C@H]32)C1`, the z-score is -0.291.

Regarding `CO[C@@H]1COC(=O)[C@H](CCSC)NC(=O)CC=C[C@@H](C)COC(=O)CCC[C@H]1C`, the z-score was -1.25.

With `CCOC(=O)[C@H](Cc1ccccc1)NC(=O)CCC1CC(OC(=O)NCc2cccc3ccccc23)CC2(CCCC(COC(=O)NCCC(C)C)O2)O1` (stereo partly specified), the z-score is -1.36.

For the molecule `CC[C@@H](c1ccccc1)n1c(=O)n2n(c1=O)[C@H]1[C@H](O)[C@@H]3O[C@@H]3C(=O)[C@H]1CC2`, the z-score was -0.0584.

For `CCc1cc2c(nc1CC)CCN(CCC(C)=NO[C@H](C)c1cn([C@H](CO)Cc3ccccc3)nn1)C2`, the z-score was -0.112.

In the case of `CCOC(=O)[C@H](CC(C)C)NC(=O)CCC1CC(OC(=O)NCc2ccc3c(c2)OCO3)CC2(CCCC(COC(=O)NCC(c3ccccc3)c3ccccc3)O2)O1` (stereo partly specified), the z-score is 0.34.

Consider `CCOC(=O)CCN1C(=O)[C@H]2[C@H]3[C@H](O)[C@H](O)CC(=NOCC(C)C)[C@H]3CC[C@H]2C1=O`, for which the z-score is 0.0797.

Regarding `O=C1[C@H]2[C@H]3[C@H](O)[C@H](O)CC(=NOCc4ccccc4)[C@@H]3CC[C@H]2C(=O)N1C[C@@H]1CCCO1`, the z-score is -0.369.

Take `CCOC(=O)[C@H](CC(C)C)NC(=O)CCC1CC(OC(=O)NCc2cccc3ccccc23)CC2(CCCC(COC(=O)NCC3CCCCC3)O2)O1` (stereo partly specified): the z-score is 0.0127.

`CC(C)=CCCC(C)=CCON=C1C[C@@H](O)[C@@H](O)[C@@H]2[C@@H]3C(=O)N(c4cccc(Oc5ccccc5)c4)C(=O)[C@@H]3CC[C@@H]12`: the z-score was -0.184.

With `O=C1[C@H]2[C@H]3[C@H](O)[C@H](O)CC(=NOC[C@@H](O)COCc4ccco4)[C@H]3CC[C@H]2C(=O)N1c1ccc(F)cc1F`, the z-score is -1.97.

Turning to `COc1ccc(O[C@@H]2[C@H](O)CO[C@H]2C=Cc2ccccc2)cc1`, the z-score is -0.856.

In the case of `COC(=O)[C@@H]1CC[C@H](C)[C@@H](c2ccc(C)cc2)N1C(=O)c1ccc(C=NO[C@@H]2O[C@H](COC(C)=O)[C@@H](OC(C)=O)[C@H](OC(C)=O)[C@H]2OC(C)=O)cc1`, the z-score is 0.876.

For the molecule `CO[C@H]1COC(=O)[C@H](C)NC(=O)[C@@H](C)COC(=O)[C@H]2CCCN2C(=O)CC=C[C@H]1C`, the z-score was -0.571.

`CC(C)=CCCC(C)=CCON=C1C[C@@H](O)[C@@H](O)[C@@H]2[C@@H]3C(=O)N(c4ccc(F)cc4F)C(=O)[C@@H]3CC[C@H]12`: the z-score is -1.53.

Take `COc1cc(O)c(C(=O)C=Cc2ccc3c(c2)OCO3)c(OC)c1`: the z-score is 2.26.

Consider `COc1ccc(O[C@H]2C=C[C@@H](c3ccccc3)O[C@@H]2CON=C2[C@H]3CCn4c(=O)n(-c5ccccc5)c(=O)n4[C@H]3[C@H](O)[C@@H]3O[C@H]23)cc1`, for which the z-score was 0.661.

As to `COc1ccc(COC(=O)NN=C2C[C@@H](O)[C@@H](O)[C@@H]3[C@@H]4C(=O)N(Cc5ccccc5)C(=O)[C@@H]4CC[C@H]23)cc1`, the z-score was -1.17.

For the molecule `CO[C@H]1COC(=O)[C@@H](C)COC(=O)[C@@H](OCc2ccccc2)C=C[C@@H]1C`, the z-score is 1.03.

Take `COc1ccc(O[C@H]2C=C[C@@H](c3ccccc3)O[C@@H]2CON=C(C)CCN2CCc3nc(-c4ccccc4)c(-c4ccccc4)cc3C2)cc1`: the z-score was -2.92.

As for `CCN1C(=O)[C@H]2[C@H]3[C@H](O)[C@H](O)CC(=O)[C@H]3CC[C@H]2C1=O`, the z-score was -0.18.

`CCCNC(=O)OC[C@H]1O[C@H](CCON=C(C)C)C=C[C@@H]1Oc1ccc(OC)cc1`: the z-score is 0.0158.

As for `CCOC(=O)NN=C1C[C@@H](O)[C@@H](O)[C@@H]2[C@@H]3C(=O)N(c4ccc(F)cc4F)C(=O)[C@@H]3CC[C@@H]12`, the z-score is -0.0512.

For the molecule `C[n+]1ccc(-c2ccc(CO)cc2)cc1`, the z-score is 3.9.
